Results as given in PubChem BioAssay.
Where “and” joins values, the source holds several entries; their conditions need not be identical. Equal entries are not always repeated. A number with no mark means an inactive call. The rule behind the calls is not given here.

System: Aerobactin synthetase IucA (Klebsiella pneumoniae, hypervirulent)
Assay: IucA enzyme inhibition, biochemical, LOPAC library, absorbance readout (AID 1346212);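 note: 100% = no compound wells and 0% = no enzyme wells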
Details: IucA enzyme assay, absorbance (OD) readout; stronger effect = lower value;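 tested at 8 µM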

SMILES | remaining activity
CC(C)NC[C@H](O)c1ccc(O)c(O)c1 | 108% and 104%
CCCCCCCCCCCCCCCCCC(=O)NCC(COP(=O)([O-])OCC[N+](C)(C)C)OCC (stereo not given) | 97.5%
CC(=O)[C@H]1CC[C@H]2[C@@H]3CCC4=CC(=O)CC[C@]4(C)[C@H]3CC[C@]12C | 123%
NCC(O)C1CCCCCCC1 (stereo not given) | 92.7%
COc1ccc(Cl)cc1NC(=O)Nc1cc(C)nc2ccccc12 | 95%
CC(C)Cn1cnc2c(N)nc3ccccc3c21 | 102%
COC1=C(OC)C(=O)c2ccccc2C1=O | 109%
CN=C(NC#N)Nc1ccc(C2=NNC(=O)CC2C)cc1 (stereo not given) | 104%
Cc1cccc(C(=O)NCN2CCN(c3ccccc3C#N)CC2)c1 | 123%
C[N+](C)(C)CCOP(=O)(O)OP(=O)([O-])OC[C@H]1O[C@@H](n2ccc(N)nc2=O)[C@H](O)[C@@H]1O | 115%
CSc1nc(N)c2ncn([C@@H]3O[C@H](COP(=O)(O)OP(=O)(O)OP(=O)(O)O)[C@H](O)C3O)c2n1 (stereo not given in full) | 109%
CC[C@@H]1SC2(CCN(C)CC2)NC1=O | 91.6%
CNCCC(Oc1ccccc1OC)c1ccccc1 (stereo not given) | 104%
C[C@H]1C[C@H]2[C@@H]3CCC4=CC(=O)C=C[C@]4(C)[C@@]3(F)[C@@H](O)C[C@]2(C)[C@@]1(O)C(=O)CO | 114%
C#C[C@]1(O)CC[C@H]2[C@@H]3CCC4=Cc5oncc5C[C@]4(C)[C@H]3CC[C@@]21C | 101%
CC(=O)[C@H]1CCC2C3CC=C4C[C@@H](OS(=O)(=O)O)CC[C@]4(C)C3CC[C@@]21C (stereo not given in full) | 107%
CC(C)NCC(O)COc1ccc(CCOCC2CC2)cc1 (stereo not given) | 123%
C[C@]12CCC(=O)C=C1CC[C@@H]1[C@@H]2[C@@H](O)C[C@@]2(C)[C@H]1CC[C@]2(O)C(=O)COC(=O)CCC(=O)O | 92.9%
N[C@@H](COP(=O)(O)O)C(=O)O | 124%
CC1CNCCN1S(=O)(=O)c1cccc2cnccc12 (stereo not given) | 95.7%
C[C@@H](N)C1CCC(C(=O)Nc2ccncc2)CC1 (stereo not given in full) | 107%
NS(=O)(=O)C#Cc1ccccc1 | 118%
Cc1cccc(C)c1OCC(C)N (stereo not given) | 113%
Cc1nc2sccn2c(=O)c1CCN1CCC(=C(c2ccc(F)cc2)c2ccc(F)cc2)CC1 | 99.1%
COc1cccc(C(=O)NCCN2CCN(c3ccc(Cl)cc3)CC2)c1 | 124%
